Inconclusive results are not listed. The source made the active and inactive calls. The call rests on the fitted dose curve; in most records, active means well fitted inhibition curve with a large enough effect; inconclusive means small, poorly fitted or top-dose-only effect; inactive means flat fitted curve, though single readings scatter.
Test: Secondary Assay for lipid storage modulators: Cytotoxcity for probe SAR
Settings: Drosophila S3 cells viability, CellTiter-Glo luminescence, 24 h; series mostly up to 46.1 µM; activity change, negative = cytotoxicity: at the top concentration
From the text: NIH Molecular Libraries Probe Production Centers Network [MLPCN] NIH Chemical Genomics Center [NCGC] MLPCN Grant: 1 R03 MH085686-01 Assay Submitter (PI): Beller, Mathias; Max-Planck-Institut fur Biophysikalische Chemie, Germany. NCGC Assay Overview: Storing lipids as a reservoir for energy or the anabolism of elementary metabolites is a common feature of probably all cells and is conserved from bacteria to humans. The universal cellular lipid storage organelle is the so-called lipid storage droplet (LD). Although ubiquitous, LDs share a simple structure composed of a hydrophobic core that harbors the storage lipids, which is shielded by a droplet-specific phospholipid monolayer to which proteins are attached. The current model of LD biogenesis involves an incorporation of the lipid core into the membrane leaflets of the endoplasmic reticulum (ER) followed by a subsequent budding-like maturation of a LD, which ultimately pinches off. Once released, LD volume can increase by localized lipogenesis or fusion of existing droplet. Storage lipids are re-mobilized enzymatically by lipase activity. Lipase regulation in the adipocyte is heavily studied and involves multiple components including catecholamine signaling, the LD-associated proteins Perilipin and comparative gene identification (CGI-58) and at least two lipases named hormone sensitive lipase (HSL) and adipocyte triglyceride lipase (ATGL). LD regulation outside of the adipocyte is poorly understood and only few components are known. However, there is an urgent need to learn more about ectopic fat depots as mislocalized storage of lipids, for example in the liver or muscle, is an eminent health problem associated with insulin resistance or the metabolic syndrome. We developed a laser-scanning cytometer assay to enable 1,536-well screening and combined the results of the small molecules screen with an RNAi database based on lipid storage. The compound was tested here for cytotoxcity using CellTiter-Glo.
Assay Protocol Summary: Cytotoxcity assay was performed with embryonic Drosophila S3 cells (Bloomington Drosophila Genomics Resource Center [DGRC]). We dispensed 4 uL of cells at 1.25 x 10^6 cells/mL into Greiner solid white 1,536-well plates with a bottle-valve solenoid-based dispenser (Aurora) to obtain 5,000 cells/well. A total of 23 nL of compound solution of different concentrations were transferred to the assay plates using a Kalypsys pin tool equipped with a 1,536-pin array containing 10-nL slotted pins (FP1S10, 0.457-mm diameter, 50.8 mm long; V&P Scientific). One microliter of oleic acid (400 uM) was added, and the plate was lidded with stainless steel rubber gasket lined lids containing pinholes. After 24 hrs of incubation at 24 degrees Celsius and 95% humidity, 4 uL of CellTiter-Glo (Promega) was added to the wells. Luminescence was detected on the Perkin Elmer ViewLux.
In the case of `CCOC(=O)C1CCN(C(=O)C2(NC(=O)Nc3ccccc3Cl)CCCC2)CC1`, the “activity change, negative = cytotoxicity” value is reported as -6.46% (inactive).
For `CCOc1ccc(CCNC(=O)c2ccc(Oc3ccccc3)cc2)cc1OCC`, the “activity change, negative = cytotoxicity” value was -11.1% (inactive).
In the case of `CCOc1ccc(CCNC(=O)c2ccc(C(=O)c3ccccc3)cc2)cc1OCC`, the “activity change, negative = cytotoxicity” value is reported as -22.2% (inactive).
With `CCOc1ccc(CCNC(=O)c2ccccc2)cc1OCC` the “activity change, negative = cytotoxicity” value was -13.3% (inactive).
In the case of `CCC/C=C/C/C=C/C=C/C=N/NN=O`, the “activity change, negative = cytotoxicity” value is reported as -22.4% (inactive).

— PubChem BioAssay AID488908 (National Center for Advancing Translational Sciences (NCATS), 2010)
